Source: PubChem BioAssay (Sanford-Burnham Center for Chemical Genomics)
Only some compounds are listed: those with a hit (about 2.1% of all), similar ones and a draw of the others.
PABP1 MLLE inh = blocks PAM2 peptide binding to the PABP1 MLLE domain. actives 0.36% (n = 360,000). P11940. GST-MLLE / FITC-PAM2 fluorescence polarization. AID 588489. inhibition, % at 20 µM; in the data active = inhibition above about 35%, passing the limit was not always enough
CendR NRP1 mod = alters CendR peptide binding to human NRP-1 | O14786 | FAM-RPARPAR peptide binding to NRP-1, fluorescence polarization | inhibition, % at 25 µM | actives 0.85% (n = 360,000) | AID 602438;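 active = inhibition or corrected inhibition above about 18%, plus a signal ratio from 0.5 to 1.5, limit read from the data, passing the limit was not always enough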
eIF4H FP inh = inhibitors of RNA binding by human eIF4H; AID 2012; actives 0.94% (n = 290,000); eIF4H fluorescence polarization binding assay; Q15056; inhibition, % at 35 µM;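 also: calls also rest on retests at 20 µM and on dose response follow-up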
PABP FP inh = PABP-poly(A) binding inhibition; AID 2014; actives 1% (n = 290,000); P11940; PABP-poly(A) RNA binding, fluorescence polarization; inhibition, % at 35 µM;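 also: calls also rest on retests at 20 µM and on dose response follow-up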
A number is an active result; 0 = inactive; - = not tested or not shown. Unless noted, no rule for the calls is given here.

SMILES	PABP1 MLLE inh	CendR NRP1 mod	eIF4H FP inh	PABP FP inh
Cc1ccc(N2C(=O)C(Cl)=C(NCc3ccccc3)C2=O)c(C)c1	0	21	0	0
COc1ccc(NC(=O)CSc2ccc(NC(C)=O)cc2)cc1S(=O)(=O)N1CCOCC1	0	0	-	-
COc1ccc(CCNC(=O)C2CCC(=O)N(CC3CCCCC3)C2)cc1 (stereo unspecified)	0	0	0	0
Cc1ccc(CN2C(=O)N/C(=C/c3ccc(-c4ccc(C(=O)O)cc4)o3)C2=O)cc1	0	0	69	46
COc1ccc(NC(=O)CSc2ccc([N+](=O)[O-])cc2)cc1S(=O)(=O)N1CCOCC1	41	0	-	-
COc1ccc(S(=O)(=O)Nc2cc(S(=O)(=O)N3CCOCC3)ccc2OC)cc1	0	0	-	-
Cc1ccccc1C1C(C#N)=C2N=C(N)c3c(sc4c3CCCCC4)N2C2=C1C(=O)CCC2 (stereo unspecified)	0	0	78.3	54.5
